Test results reported in publication PMC4336329 (PLoS ONE, 2015).
Out of some 310,000 compounds screened, about 14,000 (4.5%) showed an effect of 50% or more. Effects have a minus sign here. The full list was thinned out, with strong results kept by preference.
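Further: peak tail current of the secondary pulse compared with the same well before compound.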

The compounds below were run against human ether-à-go-go-related gene (hERG) potassium channel (human, UniProt Q12809) (assay: primary screen, population patch clamp on CHO cells stably expressing hERG; higher = less effect of the substance).
human ether-à-go-go-related gene (hERG) potassium channel, sequence (Q12809 whole entry, looked up): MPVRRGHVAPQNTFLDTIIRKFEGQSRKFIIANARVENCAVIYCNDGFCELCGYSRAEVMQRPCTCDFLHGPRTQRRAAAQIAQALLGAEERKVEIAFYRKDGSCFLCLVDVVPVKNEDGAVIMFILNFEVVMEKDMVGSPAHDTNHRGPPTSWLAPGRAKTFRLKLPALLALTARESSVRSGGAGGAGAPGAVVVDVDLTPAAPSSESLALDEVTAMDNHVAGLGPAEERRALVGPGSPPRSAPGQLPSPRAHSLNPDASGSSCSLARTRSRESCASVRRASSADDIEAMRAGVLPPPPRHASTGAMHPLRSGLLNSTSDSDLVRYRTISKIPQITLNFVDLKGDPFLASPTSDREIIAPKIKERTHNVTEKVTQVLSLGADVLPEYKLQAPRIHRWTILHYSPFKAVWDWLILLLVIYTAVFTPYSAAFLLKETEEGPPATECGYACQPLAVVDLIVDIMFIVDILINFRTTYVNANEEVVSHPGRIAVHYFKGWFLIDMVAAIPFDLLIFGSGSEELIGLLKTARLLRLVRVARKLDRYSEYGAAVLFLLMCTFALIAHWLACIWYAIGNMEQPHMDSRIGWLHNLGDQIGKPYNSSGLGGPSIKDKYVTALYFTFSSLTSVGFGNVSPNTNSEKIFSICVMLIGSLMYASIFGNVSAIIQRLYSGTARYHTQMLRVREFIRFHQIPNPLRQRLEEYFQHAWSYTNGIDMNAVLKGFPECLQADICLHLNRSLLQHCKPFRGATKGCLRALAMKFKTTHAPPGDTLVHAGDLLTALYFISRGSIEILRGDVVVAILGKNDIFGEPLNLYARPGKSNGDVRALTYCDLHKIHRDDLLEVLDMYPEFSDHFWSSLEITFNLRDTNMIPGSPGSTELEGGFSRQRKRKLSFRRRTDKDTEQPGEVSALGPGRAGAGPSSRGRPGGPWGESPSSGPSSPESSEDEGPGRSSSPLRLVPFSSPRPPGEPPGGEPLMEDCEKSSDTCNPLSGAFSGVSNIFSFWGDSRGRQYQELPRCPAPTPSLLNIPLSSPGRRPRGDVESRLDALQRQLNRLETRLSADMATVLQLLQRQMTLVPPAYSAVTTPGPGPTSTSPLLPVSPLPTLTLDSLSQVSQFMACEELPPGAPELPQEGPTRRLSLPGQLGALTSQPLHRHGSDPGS
In the case of `O=C(NCc1cccnc1)c1ccccc1-c1ccccc1`, the “hERG current change (%, negative = inhibition) at 10uM” value is reported as -0.462%. In the case of `COc1ccc(Cl)cc1NC(=O)CSc1nnc(CN2CCOCC2)n1-c1ccc(Cl)cc1`, the “hERG current change (%, negative = inhibition) at 10uM” value is reported as -46.6%. In the case of `CSc1nnc2c(n1)OC(c1ccccn1)N(C(C)=O)c1ccccc1-2` (centres unmarked), the “hERG current change (%, negative = inhibition) at 10uM” value is reported as 1.42%. In the case of `Cc1ccc(NS(=O)(=O)c2cccs2)c(C)c1`, the “hERG current change (%, negative = inhibition) at 10uM” value is reported as -2.42%. `COc1ccccc1NS(=O)(=O)c1cccc(C(=O)N2CCN(Cc3ccc4c(c3)OCO4)CC2)c1` was tested, and the “hERG current change (%, negative = inhibition) at 10uM” value was -61.4%. For `O=C(CSc1n[nH]c(-c2ccncc2)n1)Nc1ccc(Br)cc1`, the “hERG current change (%, negative = inhibition) at 10uM” value was -2.1%. In the case of `COc1ccc(CCNC(=O)CCN2C(=O)[C@@H]3Cc4ccccc4CN3C2=O)cc1`, the “hERG current change (%, negative = inhibition) at 10uM” value is reported as -28.3%. With `O=C(NCC1CCN(Cc2cccc(Cl)c2)CC1)Nc1ccc(Cl)cc1` the “hERG current change (%, negative = inhibition) at 10uM” value was -76.2%. With `Cc1onc(-c2ccccc2Cl)c1C(=O)N1CCOC12CCCCC2` the “hERG current change (%, negative = inhibition) at 10uM” value was 1.15%. For `COc1cc(OC)cc(C(=O)NCCOc2ccccc2)c1`, the “hERG current change (%, negative = inhibition) at 10uM” value was -17.6%. In the case of `COc1ccc(-c2nc(N)n(S(=O)(=O)c3ccc(C)cc3)n2)cc1`, the “hERG current change (%, negative = inhibition) at 10uM” value is reported as 39%. `COc1ccc(S(=O)(=O)NCC(c2ccc3c(c2)OCO3)N2CCOCC2)cc1` (centres unmarked) was tested, and the “hERG current change (%, negative = inhibition) at 10uM” value was -6.41%. In the case of `FC(F)(F)Oc1ccc(NC2=NCCCS2)cc1`, the “hERG current change (%, negative = inhibition) at 10uM” value is reported as -24.4%. In the case of `CCOc1ccc(Cc2nn[nH]n2)cc1`, the “hERG current change (%, negative = inhibition) at 10uM” value is reported as 9.6%. For `COc1ccc(OCC(=O)Nc2ccccc2O)cc1`, the “hERG current change (%, negative = inhibition) at 10uM” value was -12.5%. With `O=C(c1cccnc1)N1c2ccccc2Sc2ccccc21` the “hERG current change (%, negative = inhibition) at 10uM” value was -18.1%. `COc1ccc(/C=N/Nc2cc(N(C)C)nc(N(C)C)n2)cc1` was tested, and the “hERG current change (%, negative = inhibition) at 10uM” value was -28.5%. In the case of `Cc1nc(-c2cccc(NC(=O)c3cccs3)c2)cs1`, the “hERG current change (%, negative = inhibition) at 10uM” value is reported as -23.3%. In the case of `CC(C)c1ccc(OCCCN2CCCC2)cc1`, the “hERG current change (%, negative = inhibition) at 10uM” value is reported as -67.1%. With `CC(C)CCNC(=O)c1nn(Cc2ccccc2)c(=O)c2ccccc12` the “hERG current change (%, negative = inhibition) at 10uM” value was 5.59%. In the case of `O=C(NCc1ccccc1)c1ccc[n+]([O-])c1`, the “hERG current change (%, negative = inhibition) at 10uM” value is reported as 30.8%. In the case of `O=C(COc1ccccc1)Nc1ccc(N2CCN(C(=O)c3ccco3)CC2)cc1`, the “hERG current change (%, negative = inhibition) at 10uM” value is reported as -53%. In the case of `O=C(COc1ccc2ccc(=O)oc2c1)NC1CCCCC1`, the “hERG current change (%, negative = inhibition) at 10uM” value is reported as 1.43%. In the case of `CC(C)C(=O)c1cn(Cc2ccc(C#N)cc2)c2ccccc12`, the “hERG current change (%, negative = inhibition) at 10uM” value is reported as -75.6%. For `CCOC(=O)c1cnn(-c2ccc(C)cc2)c1N`, the “hERG current change (%, negative = inhibition) at 10uM” value was -1.1%. For `CCOC(=O)c1cc2c(=O)n3ccccc3nc2n(C(C)C)c1=NC(=O)c1c(-c2c(F)cccc2Cl)noc1C`, the “hERG current change (%, negative = inhibition) at 10uM” value was 2.48%. `Cc1ccc(C)c(C(=O)Nc2cc(C)nn2-c2nc(C)cc(C)n2)c1` was tested, and the “hERG current change (%, negative = inhibition) at 10uM” value was 3.98%. With `CCc1cc(CNC(=O)c2ccc(OC3CCN(CCc4ccccc4)CC3)cc2)on1` the “hERG current change (%, negative = inhibition) at 10uM” value was -75.5%. `O=S(=O)(c1ccc(OCC(O)CN2CCc3ccccc3C2)cc1)N1CCOCC1` (centres unmarked) was tested, and the “hERG current change (%, negative = inhibition) at 10uM” value was -4.43%. For `O=C(CN1CCC(NC(=O)C2CC2)CC1)Nc1ccccc1[N+](=O)[O-]`, the “hERG current change (%, negative = inhibition) at 10uM” value was 22.1%. `Cc1c(Br)c([N+](=O)[O-])nn1CCCC(=O)N1CCN(c2ccccc2)CC1` was tested, and the “hERG current change (%, negative = inhibition) at 10uM” value was -32.4%. For `Cc1csc(=O)n1CC(=O)OCC(=O)Nc1cc(Cl)ccc1[N+](=O)[O-]`, the “hERG current change (%, negative = inhibition) at 10uM” value was -17.8%. With `COc1cc2nc(C(C)(C)C)oc(=O)c2cc1OC` the “hERG current change (%, negative = inhibition) at 10uM” value was 10.6%. For `Cc1ccc(-c2nn(-c3ccccc3)cc2/C=C2\SC(=S)N(CCCCCC(=O)O)C2=O)o1`, the “hERG current change (%, negative = inhibition) at 10uM” value was 15.1%. In the case of `O=C(C1CCC1)N(CCc1ccccc1)Cc1nc2ccccc2c(=O)[nH]1`, the “hERG current change (%, negative = inhibition) at 10uM” value is reported as -4.04%. In the case of `CCOC(=O)C1(Cc2ccccc2)CCN(Cc2cn[nH]c2-c2ccccc2)CC1`, the “hERG current change (%, negative = inhibition) at 10uM” value is reported as -28.8%. With `O=C(Nc1ccccc1C(=O)NCc1cccnc1)c1cccc([N+](=O)[O-])c1` the “hERG current change (%, negative = inhibition) at 10uM” value was -1.36%. `O=C(CSc1ncn[nH]1)Nc1ccc(Cl)c(Cl)c1` was tested, and the “hERG current change (%, negative = inhibition) at 10uM” value was 0.453%. With `CC(NCC(O)COc1ccc(Br)cc1)c1ccccc1.Cl` (centres unmarked) the “hERG current change (%, negative = inhibition) at 10uM” value was 0.452%. In the case of `OCCC1CN(Cc2ccccc2-c2ccco2)CCN1Cc1ccsc1` (centres unmarked), the “hERG current change (%, negative = inhibition) at 10uM” value is reported as -51%. In the case of `COc1ccc(OC)c(NC(=O)CSc2nnc(Cc3cccn3C)n2-c2ccc(F)cc2)c1`, the “hERG current change (%, negative = inhibition) at 10uM” value is reported as -10.4%. `CC1CC(C)CN(C(=S)Nc2ccc(OC(F)F)cc2)C1` (centres unmarked) was tested, and the “hERG current change (%, negative = inhibition) at 10uM” value was -36.6%. With `CN(C)CCCN(C(=O)c1ccc(S(=O)(=O)N2CCCCC2)cc1)c1nc2cc3c(cc2s1)OCO3.Cl` the “hERG current change (%, negative = inhibition) at 10uM” value was -70.4%. `CC(C)[C@H](NC(=O)OCc1ccccc1)C(=O)OCC(=O)N1CCN(c2ccccc2)CC1` was tested, and the “hERG current change (%, negative = inhibition) at 10uM” value was -58.3%.
